# Screening data deposited in PubChem by several laboratories.
# CYP2C19 inhib: blockers of cytochrome P450 2C19 activity – biochemical, luminescence, ADME assay, primary screen | P33261 | CYP2C19 Supersomes, luciferin-H EGE luminescence, 30 min | inhibition, % at 5 µM | 96,000 tested, 21% active;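 active means CYP2C19 inhibition above a set limit at 5 µM in the primary screen, cut at about 50% in these data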;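 further: plate controls were negative control wells for no effect and 2.5 mM tranylcypromine positive control for full effect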
# Target sequence (P33261 whole entry, looked up): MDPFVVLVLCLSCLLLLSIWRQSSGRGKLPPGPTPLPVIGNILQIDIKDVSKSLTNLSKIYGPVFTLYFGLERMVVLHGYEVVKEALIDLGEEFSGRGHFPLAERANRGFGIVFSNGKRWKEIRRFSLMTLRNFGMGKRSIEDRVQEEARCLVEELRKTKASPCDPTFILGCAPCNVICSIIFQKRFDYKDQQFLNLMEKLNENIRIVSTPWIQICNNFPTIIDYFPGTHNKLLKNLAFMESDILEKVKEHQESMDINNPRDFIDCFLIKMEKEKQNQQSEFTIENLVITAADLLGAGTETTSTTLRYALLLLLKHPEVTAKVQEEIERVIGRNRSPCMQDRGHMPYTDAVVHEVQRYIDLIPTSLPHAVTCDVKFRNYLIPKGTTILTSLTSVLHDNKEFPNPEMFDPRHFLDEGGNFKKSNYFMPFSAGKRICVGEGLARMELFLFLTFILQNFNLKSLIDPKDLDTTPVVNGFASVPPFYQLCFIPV
# CYP2C9 inh: blockers of cytochrome P450 2C9 activity – biochemical, luminescence, ADME assay, primary screen. P11712. CYP2C9 Supersomes, luciferin-H conversion. inhibition, % at 5 µM. 96,000 tested, 20% active. AID 777, 2007;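 active means blocking of liver enzyme CYP2C9 beyond about 50% at 5 µM, limit read from the data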
# sEH act: soluble epoxide hydrolase activators, primary screen, biochemical, human sEH. purified human sEH enzymatic activity, activator screen. activation, % at 2 µM. Bifunctional epoxide hydrolase 2 (Homo sapiens), P34913. AID 717, 2007. 91,000 tested, 0.04% active; in the data active means activation above about 37%
# CYP2C19 act: human CYP2C19 activators, primary screen, biochemical, luminescence. recombinant CYP2C19, luciferin-H EGE luminescence; hits give high values; 0 = fully inhibited enzyme, 1 = untreated enzyme. 96,000 tested, under 10 active. Cytochrome P450 2C19 (Homo sapiens), P33261. activation factor at 5 µM;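 active means activation factor of at least 2 at 5 µM in the primary screen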;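 further: 0 = wells with 2.5 mM tranylcypromine and 1 = vehicle-only wells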
# CYP2C9 act: human CYP2C9 activators, primary screen, biochemical, luminescence; Cytochrome P450 2C9 (Homo sapiens), P11712; recombinant CYP2C9, luciferin-H conversion; hits give high values; factor 1 = untreated enzyme, 0 = blocked; activation factor at 5 µM; 96,000 tested, 1.4% active;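 active means activation factor of 2 or more for CYP2C9 at a 5 µM dose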;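 further: 0 = sulfaphenazole-blocked wells and 1 = vehicle-only wells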
# sEH inh: soluble epoxide hydrolase inhibitors, primary screen, biochemical, human sEH; Bifunctional epoxide hydrolase 2 (Homo sapiens), P34913; recombinant human sEH enzymatic activity assay; inhibition, % at 2 µM; 91,000 tested, 0.34% active; in the data active means inhibition above about 80%
# Starred values were filed as active, the others as inactive; . = no result given. Hits are enriched below; roughly 27% of the tested compounds scored in any of these assays.
SMILES,CYP2C19 inhib,CYP2C9 inh,sEH act,CYP2C19 act,CYP2C9 act,sEH inh
Cn1c(Cc2ccccc2)nnc1SCC(=O)Nc1ccc2c(c1)OCO2,87*,55*,4,0.1,0.5,-7
Cc1ccnc(NS(=O)(=O)c2ccccc2)n1,2,3,10,1,1,-12
C=CCOC(=O)N1CCN(c2cccc(C(F)(F)F)c2)CC1,96*,80*,4,0,0.2,-4
COc1ccc(CN(C(=O)CSc2nnc(-c3ccc(F)cc3)o2)c2ccc(F)cc2)cc1,54*,68*,.,0.5,0.3,.
O=C(NC1CCCCCC1)C1C2C=CC3(CN(Cc4cccnc4)C(=O)C13)O2 (stereo not given),3,6,-8,1,0.9,9
Cc1ccc(O)c(N=CC2=C(O)c3ccccc3C2=O)c1,50,79*,8,0.5,0.2,-7
Cc1ccc(NC(=O)C(Cc2ccccc2)NC(=O)c2ccco2)cc1 (stereo not given),21,24,-18,0.8,0.8,19
O=S1(=O)CCC(SCc2nc3sccn3c2Br)C1 (stereo not given),42,-21,-3,0.6,1.2,2
COCCCn1cnc2c(c1=O)c1nc3ccccc3nc1n2CCc1ccccc1,40,58*,0,0.6,0.4,1
O=C(O)CCC(=O)N1CCc2cc(S(=O)(=O)NC3CCCC3)ccc21,-16,-7,-5,1.2,1.1,3
CCOC(=O)C(C)n1cnc2c(nnn2Cc2ccc(Cl)cc2)c1=O (stereo not given),21,-147,-17,0.8,2.5*,16
O=c1c2ccccc2n(Cc2ccccc2F)c(=O)n1Cc1ccccc1F,-14,-20,-6,1.1,1.2,5
CCCNS(=O)(=O)c1ccc(OC)c(Cl)c1Cl,53*,10,-6,0.5,0.9,8
CCN1C(=O)C(O)(C2COC(C)(C)CC2=O)c2cc(Br)ccc21 (stereo not given),42,-10,16,0.6,1.1,-23
C/C(N)=C(/C#N)C(=O)CSc1nnc(COc2ccccc2Cl)o1,48,18,-9,0.5,0.8,8
COC(=O)c1c(C)[nH]c(C)c1-c1ccccc1,60*,27,.,0.4,0.7,.
CCOC(=O)CC1(CC(=O)OCC)NC(=O)c2c(C)sc(C(=O)OCC)c2N1,96*,48,15,0,0.5,-14
COCCCn1c2nc3ccccc3nc2c2c(=O)n(-c3ccccc3OC)cnc21,54*,49,4,0.5,0.5,-4
NC(=S)Nc1ccc(Oc2ccc(NC(N)=S)cc2)cc1,-5,12,-25,1,0.9,26
CCOC(=O)c1sc(C)c2c(=O)n(CCCN3CCOCC3)cnc12,-14,-20,.,1.1,1.2,.
O=C(CSc1ccc2c(c1)OCCO2)NCc1ccco1,55*,70*,.,0.5,0.3,.
Cc1nc(C)n(CC(O)COc2ccc3ccccc3c2)n1 (stereo not given),70*,-1,6,0.3,1,-3
CCOc1ccc(NC(=O)CSc2nnc(C)n2CCCOC)cc1,27,9,15,0.7,0.9,-16
Cc1ccc(-n2c(=O)[nH]cc(C(=O)N3CCc4ccccc43)c2=O)cc1C,0,11,-3,1,0.9,2
COC(=O)C1CN(S(=O)(=O)c2ccccc2)CCN1S(=O)(=O)c1ccccc1 (stereo not given),98*,74*,-2,0,0.3,0
SMILES,CYP2C19 inhib,CYP2C9 inh,sEH act,CYP2C19 act,CYP2C9 act,sEH inh
CCCCC(=O)Nc1ccc(C(=O)Nc2nnc(COC)s2)cc1,10,29,-9,0.9,0.7,9
O=C(NC1CCCCC1)C(c1ccncc1)N(Cc1ccccc1)C(=O)c1ccc(-c2ccccc2)[nH]1 (stereo not given),93*,95*,8,0.1,0.1,-4
C=CCN1C(=O)CSc2ccc(C(=O)NCc3ccco3)cc21,8,4,.,0.9,1,.
Cn1c(SCc2ccccc2Cl)nc2ccccc21,73*,-28,-3,0.3,1.3,0
CCOCCCNC(=O)C1CCC(=O)N1CCc1ccccc1 (stereo not given),10,8,-4,0.9,0.9,2
Cc1c(C(=O)N2CCC(C)CC2)oc2ccc(S(=O)(=O)N3CCC4(CC3)OCCO4)cc12,26,33,-5,0.7,0.7,6
COc1ccc(C(=O)Nc2cccc(-c3cnc4ccccc4n3)c2)cc1,.,.,-9,.,.,11
CN1CCC(N(C)C(=O)CCc2nc3ccccc3c(=O)[nH]2)CC1,-11,-7,.,1.1,1.1,.
COC(=O)c1sc(NC(=O)C2CCCO2)c(C(=O)OC)c1C (stereo not given),51*,40,-6,0.5,0.6,10
NC(=O)C1CCCN(S(=O)(=O)c2ccc(Br)cc2)C1 (stereo not given),59*,-46,3,0.4,1.5,-5
Cc1ccc(NC(=O)COn2nnc3ccc(S(=O)(=O)N(C)C)cc32)cc1F,89*,98*,-1,0.1,0,2
COc1ccc(C(CNC(=O)c2ccc3c(c2)C(=O)N(CCC(C)C)C3=O)N2CCOCC2)cc1 (stereo not given),88*,88*,-3,0.1,0.1,3
COc1cc2c(cc1OC)C(c1ccccc1)N(C(=O)c1ccco1)CC2 (stereo not given),94*,82*,16,0.1,0.2,-11
CCC(Sc1ncccc1C(=O)OCCN1CCCC1=O)C(=O)NCc1ccco1 (stereo not given),-9,15,.,1.1,0.9,.
C/C(NCC(C)(C)CN(C)C)=C(/C#N)C(=O)NCc1ccccc1,11,8,15,0.9,0.9,-12
O=C(O)C1CC1c1ccc(Br)cc1 (stereo not given),-11,-13,8,1.1,1.1,-10
Cn1c(=O)c2c(SCc3ccccn3)nc(-c3ccccc3)nc2n(C)c1=O,.,.,-3,.,.,2
O=C(NCc1ccco1)C1CCCN(S(=O)(=O)c2ccc(Cl)cc2)C1 (stereo not given),22,-38,9,0.8,1.4,-8
Cc1ccccc1N(CC(=O)N/N=C/c1cc(C)n(-c2ccccc2C)c1C)S(C)(=O)=O,10,58*,-6,0.9,0.4,8
CCOC(=O)C1=C(C)NC2=C(C(=O)CCC2)C1c1cn(Cc2ccc(Cl)cc2Cl)nc1-c1ccccc1 (stereo not given),51*,83*,8,0.5,0.2,-7
CC1(C(=O)O)CCC(C(=O)N2CCOCC2)C1(C)C (stereo not given),4,-8,-13,1,1.1,13
COc1ccc(-c2cc(CCCC(=O)NCCc3cc(OC)ccc3OC)no2)cc1,57*,66*,-33,0.4,0.3,32
CC(NC(=O)N(Cc1ccccc1)Cc1ccc2c(c1)OCO2)(C(F)(F)F)C(F)(F)F,86*,93*,-3,0.1,0.1,3
